MK inhibit: inhibitors of Streptococcus pneumoniae mevalonate kinase. purified MK, PK/LDH-coupled NADH absorbance 340 nm. inhibition, % at 10 µM. 65,000 tested, 0.48% active. AID 555;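 active = ranked among the strongest by inhibition in the single 10 µM screen, a fixed top-ranked set picked for dose follow-up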
Spn DPM-DC inh: S. pneumoniae DPM-DC inhibition | 65,000 tested, 0.49% active | purified DPM-DC, PK/LDH coupled NADH fluorescence | calls only at 10 µM;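 active = the 320 compounds with the highest percent inhibition in the single-dose primary screen, excluding strongly autofluorescent ones, cut at about 32% in these data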;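 also: kinetic rate of NADH fluorescence loss reporting ADP formed by the decarboxylase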
PMK inhibit: inhibitors of Streptococcus pneumoniae phosphomevalonate kinase; inhibition, % at 10 µM; purified PMK, PK/LDH-coupled NADH absorbance 340 nm; 65,000 tested, 0.49% active;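 active = top-ranked compounds by inhibition in the single 10 µM screen, taking a fixed number of the strongest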;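 also: 0% = full reaction with DMSO carrier and 100% = background rate without enzyme reaction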
Abs 340nm: compound absorbs light at 340 nm | 65,000 tested, under 10 active | fold change at 10 µM | compound absorbance at 340 nm, fold over control;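 active = at 10 µM dose, initial 340 nm absorbance at least 2 fold that of control wells; inactive = change under 2 fold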;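 also: initial absorbance extrapolated from kinetic A340 decline of NADH oxidation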
NADH enzymes: inhibitors of enzymes used to reach an NAD/NADH endpoint; coupled PK/LDH NADH assays, four targets; IC50, µM (top dose mostly 10 µM), for inactives: at the top dose inhibition; 65,000 tested, 0.02% active;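 active = single-dose screening hits from any of four coupled enzyme assays that gave an IC50 when retested across doses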;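 also: the DPM-DC format reads NADH fluorescence rather than 340 nm absorbance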
Autofluor 339: intrinsic fluorescence of library compounds, ex339/em460 – biochemical, MLSMR library, data from DPM-DC assay, artefact control, profiling panel | compound autofluorescence, ex339/em460 nm, NADH buffer; active compounds read high; 1 = no-compound wells, NADH background | fluorescence fold increase at 10 µM | 65,000 tested, 5.5% active | AID 709;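 active = at 10 µM, mean starting fluorescence two-fold or more over control wells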;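 also: signal is the first read of a kinetic run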
The depositor's hits bear a star; i = inactive; . = no result shown; + = active, no number. In the library only some 6.3% were active in any assay of this set; here they are far more common.

SMILES | MK inhibit | Spn DPM-DC inh | PMK inhibit | Abs 340nm | NADH enzymes | Autofluor 339
Cc1csc(NC(=O)c2ccccc2O)n1 | 6 | . | 7 | 1 | 7% | 3.9*
CC(=O)Nc1c(OC(C)=O)ccc2c(C)cc(=O)oc12 | 4 | . | 11 | 0.98 | 8% | 5.1*
Cc1ccc2[nH]c3c(N4CCCCCC4)ncnc3c2c1 | 0 | i | 8 | 1.1 | 3% | 1.3
CCOC(=O)c1sc(NC(=O)c2ccc(Cl)s2)cc1C | 6 | . | 1 | 1.1 | 4% | 2.1*
CC1CN(C(=O)c2cccs2)CCN1C(=O)c1cccs1 (stereo not drawn) | 0 | i | 13 | 1.1 | 5% | 1.1
CCOC(=O)c1[nH]c2ccc(OC)cc2c1NC(C)=O | 11 | . | 5 | 1.1 | 8% | 3.5*
Cc1cccc(-n2c(=O)[nH]c3c(C(N)=O)nc(-c4ccccc4Cl)nc32)c1 | 3 | . | 9 | 1.1 | 6% | 2.1*
Cc1csc(NC(=O)c2cc3c(s2)-c2ccccc2OC3)n1 | 7 | . | 0 | 1 | 1% | 2.5*
CC1CN(S(=O)(=O)c2ccc(C(=O)Nc3nnc(-c4ccc5c(c4)CCCC5)o3)cc2)CC(C)O1 (stereo not drawn) | 0 | . | 0 | 1.1 | 0% | 2.1*
CNC(=O)c1sc2nc(-c3ccc(OC)cc3)cn2c1C | 0 | i | 11 | 1.1 | 4% | 1.1
CC(C)(C)c1ccccc1OCCCCCNCCO | 44* | i | 52* | 1 | 32% | 1.1
Cc1cc(O)ccc1Nc1nc2ccccc2nc1Nc1ccc(O)cc1C | 18 | i | 0 | 1 | 6% | 1.1
CCCCC(CC)Cn1c(N)c(C#N)c2nc3ccccc3nc21 (stereo not drawn) | 3 | . | 12 | 1 | 8% | 5*
CCOC(=O)COn1c(=O)c(=O)n(O)c2ccccc21 | 2 | i | 8 | 1.1 | 3% | 1
COc1ccc2oc(=O)c(C(=O)N3CCN(C45CC6CC(CC(C6)C4)C5)CC3)cc2c1 | 0 | . | 10 | 1 | 5% | 3.7*
COc1ccc(C2=NOC3(CC(=O)N(c4ccc(C)cc4)C3=O)C2)c(OC)c1 (stereo not drawn) | 6 | i | 10 | 0.98 | 5% | 1.1
Cn1c(=N)c(S(=O)(=O)c2ccc(F)cc2)cc2c(=O)n3ccccc3nc21 | 10 | . | 15 | 1 | 13% | 3.4*
COc1ccc(CCN=CC2=C(O)CCCC2=O)cc1OC | 0 | i | 0 | 1.1 | 0% | 1.1
O=C(NCc1ccccc1)C1CCN(S(=O)(=O)c2cccc3cccnc23)CC1 | 3 | i | 2 | 0.98 | 3% | 1
CCCOc1ccccc1-c1nc2c([nH]1)c(=O)[nH]c(=O)n2C | 2 | . | 5 | 1.1 | 4% | 3.7*
CCCc1cc(=O)oc2cc(OCC(=O)Nc3cc(C)on3)ccc12 | 0 | i | 6 | 1.1 | 9% | 3.6*
CCOc1ccc(NC(=O)COC(=O)c2cccnc2)cc1 | 7 | i | 9 | 0.98 | 5% | 0.99
Cc1nn(-c2ccccc2)c(C)c1NS(=O)(=O)c1ccccc1 | 10 | i | 9 | 1 | 7% | 1.1
CCOc1ccc(CC(=O)N2CCN(c3ccc(N4CCOCC4)nn3)CC2)cc1OCC | 2 | . | 6 | 1 | 4% | 2.1*
COc1cc(-c2c(C#N)c(N)nc3c2c(C)nn3-c2ccc(C)c(C)c2)cc(OC)c1OC | 0 | . | 3 | 1.1 | 2% | 3.8*
SMILES | MK inhibit | Spn DPM-DC inh | PMK inhibit | Abs 340nm | NADH enzymes | Autofluor 339
CCOc1ccc(N2CC(C(=O)OC)CC2=O)cc1 (stereo not drawn) | 8 | + | 0 | 1.1 | 16% | 0.58
CCOC(=O)c1cc2c(ccn2C)n1CC(=O)N1CCN(c2ccccc2OC)CC1 | 8 | i | 11 | 1 | 6% | 1.2
O=C(c1ccco1)N1CCN(c2ncnc3c2[nH]c2ccc(Br)cc23)CC1 | 10 | i | 9 | 1.1 | 6% | 1.7
Cc1cc(N2CCN(C(=O)c3ccco3)CC2)n2nc(C)c(-c3ccc(Cl)cc3)c2n1 | 15 | . | 19 | 1.1 | 17% | 3.7*
CC(OC(=O)c1cccs1)C(=O)NCC1CCCO1 (stereo not drawn) | 0 | i | 25* | 0.99 | 9% | 0.99
CCOC(=O)C1CCN(c2nc(-c3ccccc3)nc3c2oc2ccccc23)CC1 | 7 | i | 10 | 1 | 6% | 2.1*
O=C(c1ccc(CS(=O)(=O)c2cccc(C(F)(F)F)c2)o1)N1CCN(c2ccccn2)CC1 | 2 | i | 9 | 1 | 4% | 1.1
O=C(c1ccco1)N1CCN(c2ncnc3c2[nH]c2ccccc23)CC1 | 0 | i | 7 | 1.1 | 7% | 1.8
CC(C)c1nc(N2CCOCC2)c(C#N)c2c1CCC2 | 8 | i | 3 | 1 | 5% | 2*
CC(O)C(=O)NCCOCCOCCNC(=O)C(C)O (stereo not drawn) | 0 | i | 21 | 0.98 | 7% | 1.1
CC1=C(C(=O)N2CCOCC2)C(c2ccccc2F)C2=C(CC(C)(C)CC2=O)N1 (stereo not drawn) | 1 | . | 7 | 1.1 | 4% | 4.8*
Cc1nn(-c2ccccc2)c2nc(N)c(C#N)c(-c3ccc(F)cc3)c12 | 11 | . | 6 | 1 | 9% | 3.8*
COc1ccccc1-c1c(C)c(C)nc(N)c1C#N | 8 | i | 8 | 1.1 | 9% | 2.4*
CCN(CC)C(=O)CN1CCN(c2ccccc2F)CC1 | 68* | i | 0 | 1.1 | 23% | 1.1
CC(=O)Nc1nonc1NC(=O)CSc1nc2ccccc2o1 | 0 | i | 14 | 0.99 | 5% | 1
COC(=O)c1ccccc1NC(=O)c1ccc2c(c1)C(=O)N(Cc1ccco1)C2=O | 4 | + | 11 | 1.1 | 19% | 3.1*
COc1cc(CNCc2ccc(OC)c(OC)c2OC)cc(OC)c1 | 51* | i | 0 | 1.1 | 17% | 1.1
CC(C)OC(=O)CC(=O)c1sc2nc3c(cc2c1N)CN(C)CC3 | 4 | . | 19 | 1.1 | 12% | 4.8*
COC(=O)C1=CN(C)C=C(C(=O)OC)C1c1ccccc1Cl | 11 | . | 5 | 1.1 | 8% | 3.9*
O=c1cccccc1NCc1ccccc1 | 5 | + | 1 | 1.1 | 13% | 1.1
C=CCN(C(=O)CSc1nc2[nH]ncc2c(=O)n1-c1ccccc1OC)c1ccccc1 | 0 | i | 11 | 1 | 4% | 1.1
Cc1cc(NCCCN2CCOCC2)n2ncc(-c3ccccc3)c2n1 | 10 | i | 16 | 1.1 | 12% | 2.1*
COc1ccccc1OCc1nnc(SCC(=O)c2cc(Cl)ccc2OC)o1 | 2 | i | 2 | 1 | 2% | 1
CC(=O)N1CCN(c2ccc(NC(=O)c3ccccc3Br)cc2Cl)CC1 | 14 | i | 3 | 1 | 7% | 1
Cc1cc2oc(=O)cc(Cn3ccnc3)c2cc1C | 7 | i | 9 | 1 | 5% | 1.6

Compound activity deposited in PubChem BioAssay by SRMLSC.
